In PubChem BioAssay (EPA / NIEHS):
Activity calls are given as the source filed them. The calls were made as follows: active = hit-call score of the fitted dose curve at least 0.9, where 1 is the maximum; inactive = score below 0.9.

How the values were obtained:
[1] = read-out: urokinase plasminogen activator (uPA), PLAU (gene 5328); test: BSK_KF3CT_uPA: BioMAP Diversity Plus: KF3CT Assay for urokinase plasminogen activator (uPA) Biomarker Activity (AID 2283075); settings: primary human keratinocytes with fibroblasts; actives raise or lower the signal
Procedure, shortened: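 ELISA read-out of uPA 24 h after dosing human skin keratinocytes co-cultured with foreskin fibroblasts. Signal change fitted both ways relative to DMSO; sulforhodamine B on parallel cultures marks overt cytotoxicity.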

[2] = read-out: E-selectin (Homo sapiens) (UniProt P16581); test: BSK_LPS_Eselectin: BioMAP Diversity Plus: LPS Assay for Eselectin Biomarker Activity (AID 2283077); settings: primary human HUVEC with PBMC; actives raise or lower the signal
Procedure, shortened: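 Human umbilical vein endothelial cells co-cultured with PBMC under LPS stimulation; cell-surface E-selectin measured by ELISA 24 h after dosing. Change in either direction versus DMSO, with SRB total-protein staining in parallel cultures for cytotoxicity.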

[3] = read-out: Interleukin-8 (IL8), CXCL8 (gene 3576); test: BSK_LPS_IL8: BioMAP Diversity Plus: LPS Assay for Interleukin-8 (IL8) Biomarker Activity (AID 2283078); settings: primary human HUVEC with PBMC; actives raise or lower the signal
Procedure, shortened: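 Human umbilical vein endothelial cells co-cultured with PBMC, LPS-stimulated, exposed to compound for 24 h. IL-8 quantified by ELISA; fitted in both directions against DMSO, with SRB total-protein staining of parallel cultures for cytotoxicity.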

[4] = BSK_LPS_SRB: Viability Assessment in the BioMAP Diversity Plus: LPS Assay (AID 2283079); settings: primary human HUVEC with PBMC;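 also: total protein by sulforhodamine B absorbance as a cytotoxicity measure; measured one day after compound addition; fitted in both directions against DMSO so loss or gain of signal counts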
Procedure, shortened: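 Co-culture of human umbilical vein endothelial cells and PBMC, read 24 h after dosing. Total protein by 0.1% SRB staining after 10% TCA fixation, absorbance at 560 nm; bidirectional fit against DMSO.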

[5] = read-out: Interleukin-1 alpha (IL1a), IL1A (gene 3552); test: BSK_LPS_IL1a: BioMAP Diversity Plus: LPS Assay for Interleukin-1 alpha (IL1a) Biomarker Activity (AID 2283080); settings: primary human HUVEC with PBMC; actives raise or lower the signal
Procedure, shortened: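 Human umbilical vein endothelial cells co-cultured with PBMC and stimulated with LPS; IL-1a measured by ELISA 24 h after dosing. Bidirectional fitting against DMSO; cytotoxicity checked by SRB staining in parallel cultures.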

[6] = read-out: Monocyte Chemoattractant Protein-1 (MCP1), CCL2 (gene 6347); test: BSK_LPS_MCP1: BioMAP Diversity Plus: LPS Assay for Monocyte Chemoattractant Protein-1 (MCP1) Biomarker Activity (AID 2283081); settings: primary human HUVEC with PBMC; actives raise or lower the signal;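 as to AC50: secreted MCP-1 protein quantified by ELISA in culture supernatant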
Procedure, shortened: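 Human umbilical vein endothelial cells co-cultured with PBMC, LPS-stimulated; secreted MCP-1 measured by ELISA 24 h after compound addition. Bidirectional curve fitting against DMSO baseline; SRB total-protein staining in parallel cultures for cytotoxicity.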

[7] = BSK_LPS_PGE2: BioMAP Diversity Plus: LPS Assay for Prostaglandin E2 (PGE2) Biomarker Activity (AID 2283082); settings: primary human HUVEC with PBMC; actives raise or lower the signal;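 as to AC50: secreted prostaglandin E2 measured by ELISA in LPS-stimulated co-culture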
Procedure, shortened: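 PGE2 release measured by ELISA in an LPS-activated co-culture of human umbilical vein endothelial cells and peripheral blood mononuclear cells, read at 24 h post-dosing. DMSO served as baseline for bidirectional curve fitting.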

[8] = read-out: Macrophage colony-stimulating factor (MCSF), CSF1 (gene 1435); test: BSK_LPS_MCSF: BioMAP Diversity Plus: LPS Assay for Macrophage colony-stimulating factor (MCSF) Biomarker Activity (AID 2283083); settings: primary human HUVEC with PBMC; actives raise or lower the signal
Procedure, shortened: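 HUVEC–PBMC co-culture, M-CSF measured by ELISA 24 h after chemical dosing. Fitted in both directions relative to DMSO as negative control; overt cytotoxicity assessed by SRB total-protein staining in parallel cultures.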

[9] = read-out: Tissue Factor, F3 (gene 2152); test: BSK_LPS_TissueFactor: BioMAP Diversity Plus: LPS Assay for Tissue Factor Biomarker Activity (AID 2283084); settings: primary human HUVEC with PBMC; actives raise or lower the signal
Procedure, shortened: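 Human umbilical vein endothelial cells co-cultured with PBMC were dosed with compound. Cell-surface CD142 was measured by ELISA 24 h later. Activity was fitted bidirectionally against DMSO, with SRB total-protein staining in parallel cultures for cytotoxicity.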

[10] = read-out: Tumor necrosis factor (Homo sapiens) (UniProt P01375); test: BSK_LPS_TNFa: BioMAP Diversity Plus: LPS Assay for Tumour Necrosis Factor alpha (TNFa) Biomarker Activity (AID 2283085); settings: primary human HUVEC with PBMC; actives raise or lower the signal;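 as to AC50: TNFa protein level quantified by ELISA in the co-culture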
Procedure, shortened: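 TNFa was quantified by ELISA in LPS-activated co-cultures of human endothelial cells and PBMC, 24 h post-dosing. Both increases and decreases versus DMSO were fitted.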

[11] = read-out: Vascular cell adhesion molecule 1 (VCAM1), VCAM1 (gene 7412); test: BSK_LPS_VCAM1: BioMAP Diversity Plus: LPS Assay for Vascular cell adhesion molecule 1 (VCAM1) Biomarker Activity (AID 2283086); settings: primary human HUVEC with PBMC; actives raise or lower the signal
Procedure, shortened: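 VCAM-1 quantified by ELISA in an LPS-activated co-culture of human endothelial cells and peripheral blood mononuclear cells, read 24 h post-treatment. Fitted in both directions versus DMSO; parallel SRB staining flags overt cytotoxicity.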

CD38, CD38 (gene 952) = test: BSK_SAg_CD38: BioMAP Diversity Plus: SAg Assay for CD38 Biomarker Activity (AID 2283087); settings: primary human HUVEC with PBMC; actives raise or lower the signal
Procedure, shortened: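 CD38 quantified by ELISA (fluorescence) in a superantigen-activated endothelial cell–PBMC co-culture at 24 h post-dose. Activity fitted in both directions relative to DMSO; parallel SRB and Alamar Blue cytotoxicity read-outs.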

CD40, CD40 (gene 958) = test: BSK_SAg_CD40: BioMAP Diversity Plus: SAg Assay for CD40 Biomarker Activity (AID 2283088); settings: primary human HUVEC with PBMC; actives raise or lower the signal
Procedure, shortened: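 HUVEC plus PBMC co-culture, superantigen-activated, with CD40 read by ELISA 24 h after dosing. Curves fitted in both directions against DMSO. Overt cytotoxicity checked by parallel SRB total-protein staining.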

CD69, CD69 (gene 969) = test: BSK_SAg_CD69: BioMAP Diversity Plus: SAg Assay for CD69 Biomarker Activity (AID 2283089); settings: primary human HUVEC with PBMC; actives raise or lower the signal;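 as to AC50: cell surface CD69 protein quantified by ELISA with fluorescence detection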
Procedure, shortened: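 Primary human vascular co-culture (umbilical vein endothelium with peripheral blood mononuclear cells) exposed to test chemical for 24 h. CD69 levels quantified by fluorescence ELISA; DMSO served as negative control for bidirectional fitting.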

[12] = read-out: Monocyte Chemoattractant Protein-1 (MCP1), CCL2 (gene 6347); test: BSK_SAg_MCP1: BioMAP Diversity Plus: SAg Assay for Monocyte Chemoattractant Protein-1 (MCP1) Biomarker Activity (AID 2283090); settings: primary human HUVEC with PBMC; actives raise or lower the signal
Procedure, shortened: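 Values derive from bidirectional fitting of ELISA-measured MCP1 against DMSO controls. Readings were taken 24 h after dosing human vascular endothelial cells co-cultured with peripheral blood mononuclear cells under superantigen stimulation.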

[13] = read-out: E-selectin (Homo sapiens) (UniProt P16581); test: BSK_SAg_Eselectin: BioMAP Diversity Plus: SAg Assay for Eselectin Biomarker Activity (AID 2283091); settings: primary human HUVEC with PBMC; actives raise or lower the signal
Procedure, shortened: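 Human umbilical vein endothelial cells co-cultured with peripheral blood mononuclear cells, SAg system. E-selectin is measured by ELISA 24 h after dosing and fitted bidirectionally against DMSO. Cytotoxicity is checked by SRB staining of parallel cultures.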

[14] = read-out: Monokine induced gamma interferon (MIG), CXCL9 (gene 4283); test: BSK_SAg_MIG: BioMAP Diversity Plus: SAg Assay for Monokine induced gamma interferon (MIG) Biomarker Activity (AID 2283092); settings: primary human HUVEC with PBMC; actives raise or lower the signal
Procedure, shortened: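 Endothelial cells and PBMC were co-cultured, exposed to test chemicals, and sampled 24 h later. MIG was measured by ELISA, and responses were fitted in both directions relative to DMSO.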

[15] = read-out: Interleukin-8 (IL8), CXCL8 (gene 3576); test: BSK_SAg_IL8: BioMAP Diversity Plus: SAg Assay for Interleukin-8 (IL8) Biomarker Activity (AID 2283094); settings: primary human HUVEC with PBMC; actives raise or lower the signal
Procedure, shortened: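 ELISA readout of IL-8 from a superantigen-activated endothelial/PBMC primary human co-culture, taken 24 h post-dosing and fitted in both directions against DMSO; parallel SRB total-protein staining flags overt cytotoxicity.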

[16] = BSK_SAg_PBMCCytotoxicity: PBMC Cytotoxicity Assessment in the BioMAP Diversity Plus: SAg Assay (AID 2283093); settings: primary human HUVEC with PBMC;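 also: PBMC viability measured as Alamar Blue reduction fluorescence at 546/580 nm; fitted both ways against DMSO so a hit may be loss or gain of signal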
Procedure, shortened: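 Alamar Blue reduction (6 h, ex/em 546/580 nm) read after 90 h culture of PBMC pre-dosed 1 h then stimulated with SEB plus TSST-1, 20 ng/mL each. Gain or loss of signal fitted relative to DMSO.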

Measured: AC50

Chain of E-selectin (Homo sapiens) (P16581 whole entry, looked up): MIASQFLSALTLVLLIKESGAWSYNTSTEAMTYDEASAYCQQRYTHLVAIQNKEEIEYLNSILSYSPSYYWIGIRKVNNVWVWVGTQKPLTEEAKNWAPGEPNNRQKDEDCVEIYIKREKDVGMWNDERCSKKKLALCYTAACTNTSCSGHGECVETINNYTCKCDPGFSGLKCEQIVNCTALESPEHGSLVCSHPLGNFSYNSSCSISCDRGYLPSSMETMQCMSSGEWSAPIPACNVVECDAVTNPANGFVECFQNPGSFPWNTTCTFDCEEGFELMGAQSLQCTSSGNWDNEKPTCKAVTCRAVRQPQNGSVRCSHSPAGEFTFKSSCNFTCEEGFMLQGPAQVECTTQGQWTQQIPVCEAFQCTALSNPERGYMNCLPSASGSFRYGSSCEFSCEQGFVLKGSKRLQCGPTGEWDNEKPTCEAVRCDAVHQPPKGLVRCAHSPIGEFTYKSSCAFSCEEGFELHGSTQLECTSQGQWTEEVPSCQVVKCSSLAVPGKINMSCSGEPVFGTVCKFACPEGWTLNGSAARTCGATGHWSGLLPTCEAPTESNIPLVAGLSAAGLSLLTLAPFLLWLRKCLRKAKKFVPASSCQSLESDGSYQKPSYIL
Chain of Tumor necrosis factor (Homo sapiens) (P01375 whole entry, looked up): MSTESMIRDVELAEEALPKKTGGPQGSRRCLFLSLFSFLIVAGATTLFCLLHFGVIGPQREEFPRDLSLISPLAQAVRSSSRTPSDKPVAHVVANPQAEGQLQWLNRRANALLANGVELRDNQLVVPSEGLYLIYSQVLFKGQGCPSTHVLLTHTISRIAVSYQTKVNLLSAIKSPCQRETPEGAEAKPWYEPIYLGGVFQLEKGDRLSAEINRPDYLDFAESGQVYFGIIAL

C=CC(=C)CCC=C(C)C
not listed: [16]
inactive: all other assays above

C[C@](N)(Cc1ccc(O)c(O)c1)C(=O)O
not listed: CD38, CD38 (gene 952) | [16]
inactive: all other assays above

CC(O)CN(CCN(CC(C)O)CC(C)O)CC(C)O (configuration not stated)
not listed: [16]
inactive: all other assays above

CNS(=O)(=O)c1cc(C(=O)N2CCC(CCN3C4CCC3CC(n3c(C)nc5ccccc53)C4)(c3cccc(F)c3)CC2)c(Cl)cc1F (configuration not stated)
active: [3] 20 µM | [4] 17.4 µM | [5] 23.5 µM | [6] 24.2 µM | [8] 18.3 µM | [11] 5.99 µM | CD38, CD38 (gene 952) 28.9 µM | CD40, CD40 (gene 958) 23.2 µM | CD69, CD69 (gene 969) 20 µM | [12] 27.5 µM | [15] 20 µM
inactive: [1] | [2] | [7] | [9] | [10] | [13] | [14]

CCCCC(CC)COC(=O)CCCCCCCCC(=O)OCC(CC)CCCC (configuration not stated)
not listed: [16]
inactive: all other assays above

O=C(O)CC(O)C(=O)O (configuration not stated)
not listed: CD38, CD38 (gene 952)
inactive: all other assays above

C=CCCCCCCCCC(=O)O
active: [7] 8.17 µM | [10] 0.74 µM
not listed: [16]
inactive: all other assays above

O=P(OC(CCl)CCl)(OC(CCl)CCl)OC(CCl)CCl
active: CD40, CD40 (gene 958) 20 µM | [12] 23.4 µM | [13] 20 µM | [15] 20 µM
not listed: CD38, CD38 (gene 952) | [16]
inactive: all other assays above

CC1=CC(=O)CC(C)(C)C1
not listed: CD38, CD38 (gene 952) | [16]
inactive: all other assays above

O=C(O)CCN(C1(C(=O)NO)CCCC1)S(=O)(=O)c1ccc(Oc2ccc(F)cc2)cc1
not listed: [16]
inactive: all other assays above
